# Assay results published in paper PMC5540273 (PLoS ONE, 2017).
# Key:
# Details in all cases: concentration: 1 μM, replicates: in singlicate; n = 1
# PRKCQ = tested on: PRKCQ
# PRKD1 = tested on: PRKD1
# PRKD2 = tested on: PRKD2
# PRKD3 = tested on: PRKD3
# PRKG1 = tested on: PRKG1
# PRKG2 = tested on: PRKG2
# PRKR = tested on: T1, PRKR
# T1 construct: gene EIF2AK2
# PRKX = tested on: PRKX
# PRP4 = tested on: PRP4
# PYK2 = tested on: T2, PYK2
# T2 construct: gene PTK2B
# 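Note: KINOMEscan kinase panel screen.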
Structure (SMILES),%Inh (PRKCQ),%Inh (PRKD1),%Inh (PRKD2),%Inh (PRKD3),%Inh (PRKG1),%Inh (PRKG2),%Inh (PRKR),%Inh (PRKX),%Inh (PRP4),%Inh (PYK2)
COc1ccc(CNC(=O)NC2CCN(c3ccnc(Nc4cc(OC)c(OC)c(OC)c4)n3)C2)cc1 (stereo not drawn) [GSK1379748],0%,0%,0%,0%,0%,11%,14%,17%,43%,0%
Cl.NC(=O)c1cccc(Nc2nccc(Nc3ccc(Oc4cccc(Cl)c4)c(Cl)c3)n2)c1 [GW659008],0%,0%,6%,0%,0%,3%,0%,15%,18%,15%
Cl.O=C(Nc1cccc(-c2nn3ncccc3c2-c2ccnc(Nc3cccnc3)n2)c1)c1c(F)cccc1F [GSK312879],25%,0%,0%,25%,16%,0%,0%,3%,11%,0%
O=c1cc(N2CCOCC2)nc2n(Cc3cccc(Cl)c3Cl)ccn12 [GSK2286295],14%,0%,20%,0%,0%,0%,0%,0%,0%,0%
Cc1cccc(-c2nc(-c3ccc(S(C)(=O)=O)cc3)sc2-c2ccnc(NCCc3ccccc3)c2)c1,26%,1%,0%,0%,20%,20%,0%,0%,9%,4%
Fc1cccc(COc2nnc(-c3ccc4c(c3)CCO4)o2)c1,22%,0%,1%,0%,0%,0%,0%,0%,8%,10%
Cc1ccccc1-n1cnc2c(N)ncnc21 [SKF-97510],0%,0%,0%,4%,0%,0%,0%,0%,0%,0%
O=C(Nc1ccc2c(c1)OCO2)NC1CCN(c2ccnc(Nc3ccc(F)cc3)n2)C1 (stereo not drawn) [GSK1379724],0%,16%,5%,0%,0%,0%,0%,0%,17%,0%
NC(=O)c1nnc2ccccc2c1N,3%,0%,53%,0%,0%,14%,0%,1%,0%,12%
COc1ccc(Nc2nccc(NCCNC(=O)Nc3ccccc3F)n2)cc1 [GSK1379901],0%,0%,83%,0%,8%,0%,1%,5%,14%,8%
Cc1cccc(-c2nc(C)cc(Nc3ccncc3)n2)n1 [GSK257997],0%,78%,80%,85%,0%,6%,0%,1%,13%,0%
COC(=O)c1c(-c2ccccc2)c2cc(C(=O)O)ccc2c(=O)n1Cc1ccccc1,22%,14%,0%,3%,8%,0%,3%,0%,9%,0%
Cc1cc(NCC(c2ccccc2)c2ccccc2)nc(NCc2ccc(C(F)(F)F)cc2)n1 [GW497681],0%,0%,6%,0%,0%,0%,0%,6%,29%,6%
Cc1cccc(-c2nc(Nc3cccc(C(N)=O)c3)c3ccccc3n2)n1 [GW876019],0%,64%,66%,87%,0%,0%,6%,0%,11%,6%
COC(=O)c1c(-c2ccccc2)c2cc(OC)ccc2c(=O)n1Cc1ccccc1,15%,0%,16%,0%,0%,2%,4%,4%,7%,6%
O=C(Nc1n[nH]c2nc(-c3nccs3)c(Br)cc12)C1CCCC1 [SB-742609],4%,0%,0%,0%,2%,0%,5%,0%,13%,9%
O=C1NC(=O)C(N2CCc3ccccc32)=C1c1ccccc1Cl [SB-373598],7%,12%,3%,0%,36%,12%,5%,12%,0%,0%
Cc1cc(N2Cc3ccccc3C2)nc(Nc2ccc(S(=O)(=O)N3CCOCC3)cc2)n1.Cl [GSK1669917],0%,0%,0%,0%,0%,0%,0%,0%,16%,0%
